Here are results for 27 compounds from PubChem BioAssay AID651820 (National Center for Advancing Translational Sciences (NCATS), 2012).

The structures appear in SMILES notation. Screen size: about 340,000 compounds; about 12,000 (3.5%) were called active. Another 18% or so got no clear call; they are omitted. Shown is part of a subset that was picked to be rich in actives. Entries that show only a call come without a potency. Unmarked numbers belong to inactive results. Calls come from the whole dose curve; as a rule, active = well fitted inhibition curve with a large enough effect; inconclusive = small, poorly fitted or top-dose-only effect, or another doubt; inactive = no such curve, though single readings can be large or run the other way.
Potency is the fitted concentration of half-maximal effect.

A short description of the assay: qHTS Assay for Inhibitors of Hepatitis C Virus (HCV). The conditions noted are these: Huh7.5.1 HCVcc-Cre infection, luciferase reporter, 44 h; series mostly up to 41.8 µM. The procedure, abridged: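 Antiviral activity was scored by luciferase reporter output from cells infected with HCVcc-Cre (~0.5 moi) in presence of compound, 44 h infection period, cells seeded 1,000/well 4 h prior.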
(In general: qHTS replaces the single test concentration by a dilution series.)
Consider `C[C@H](NS(=O)(=O)c1ccc(Cl)cc1)C(=O)OCC(=O)N1CCOCC1`, for which the Potency entry is “inactive”.

For `COc1ccc(-c2nn(C)c(=O)c3ccccc23)cc1NC(=O)COc1ccccc1`, the Potency is 10 µM (active).

In the case of `CN(C(=O)CSc1nnc(C2CC2)n1C)C1CCCc2ccccc21` (configuration not stated), the Potency result was “inactive”.

Consider `N#CC1(Nc2ccc(-c3ccc(Cl)cc3)cc2)CCCC1`, for which the Potency entry is “inactive”.

`COc1ccccc1NC1=NC(c2ccc(Cl)cc2)N=C(N)N1` (configuration not stated): the Potency was 10 µM (active).

On to `CC(=O)c1c(C)[nH]c(C(=O)COC(=O)CCOc2ccc(C)cc2)c1C`, for which the Potency result was “inactive”.

Take `COc1cccc(NC(=O)CSc2nnc(C3CCCCC3)n2N)c1`: the Potency result was “inactive”.

`Cc1nc2ccccc2c(C(=O)O)c1-c1ccccn1`: the Potency entry is “inactive”.

Consider `CS(=O)(=O)N(CC(=O)N1CCc2ccccc2C1)c1ccc(Br)cc1`, for which the Potency result was “inactive”.

With `O=C1COc2c1ccc(O)c2O`, the Potency entry was “inactive”.

Turning to `CN(C)CCCN(C(=O)c1ccc(S(=O)(=O)N2CCCCCC2)cc1)c1nc2cc3c(cc2s1)OCCO3`, the Potency entry is “inactive”.

In the case of `O=C(CC1Sc2ccccc2NC1=O)NNc1ccc(Cl)c(Cl)c1` (configuration not stated), the Potency entry was “inactive”.

With `O=C1/C(=C\c2cccnc2)CN(Cc2ccccc2)C/C1=C\c1cccnc1`, the Potency is 6.31 µM (active).

With `O=C(NCCC(=O)N1O[C@@H]2C=C[C@H]1C2)OCC1c2ccccc2-c2ccccc21`, the Potency result was “inactive”.

Turning to `Cc1nnc(NC(=O)Nc2ccc(Cl)c(Cl)c2)s1`, the Potency was 14.1 µM (active).

With `CCn1c(=S)[nH]c2cc(S(=O)(=O)N3CCOCC3)ccc21`, the Potency result was “inactive”.

On to `O=C(NCC(c1ccco1)N1CCc2ccccc2C1)c1ccccc1Cl` (configuration not stated), for which the Potency entry was “inactive”.

As for `CCCN=C1N(C)C[C@@H]2[C@@H]3C(=O)N(Cc4ccccc4)C(=O)[C@@H]3[C@](C)(C(=O)OC)N12`, the activity change, negative = inhibition is 12% [at 8.37 µM].

Regarding `CCOc1cc2[nH]c(=S)n(Cc3ccc(C(=O)N4CCN(C)CC4)cc3)c(=O)c2cc1OCC`, the Potency was 12.6 µM (active).

For the compound `O=C(COC(=O)c1ccc(F)c(S(=O)(=O)N2CCOCC2)c1)NCc1ccc2c(c1)OCO2`, the Potency entry is “inactive”.

For `Cc1ccc(CN2CC(C(=O)N3CCN(S(=O)(=O)c4ccccc4)CC3)CC2=O)cc1` (configuration not stated), the Potency entry was “inactive”.

As for `COc1ccc2oc(C(=O)N(CC(C)C)C3CCS(=O)(=O)C3)c(C)c2c1` (configuration not stated), the Potency result was “inactive”.

Consider `COc1ccccc1N(CC(=O)Nc1ccc(C)cc1Cl)S(=O)(=O)c1cccs1`, for which the Potency result is “inactive”.

In the case of `Cc1ccc(Cc2cnc(NC(=O)/C(C#N)=C/c3ccc(-c4cccc([N+](=O)[O-])c4)o3)s2)cc1`, the Potency result is “inactive”.

In the case of `Cc1cc(Nc2ccccc2)n(CCC#N)n1`, the Potency result is “inactive”.

Regarding `N#CCC(=O)Nc1ccc(C(=O)OCC(=O)Nc2sc3c(c2C#N)CCCC3)cc1`, the Potency result was “inactive”.

As to `O=C(NCC1(N2CCCCC2)CCCCC1)c1ccc(NS(=O)(=O)c2ccc(F)cc2)cc1`, the Potency entry is “inactive”.
